# ALDH1A1 block: qHTS Assay for Inhibitors of Aldehyde Dehydrogenase 1 (ALDH1A1); Purified ALDH1A1, NADH fluorescence, propionaldehyde substrate; Aldehyde dehydrogenase 1A1 (Homo sapiens), P00352; hit rate 7.3% among 220,000; Potency, µM (highest dose often 75.3 µM), inactives show at the highest dose activity, negative = inhibition, actives largely listed as inhibitors;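 also: potency is read from the fitted curve at half-maximal effect; plate controls were no enzyme wells and a reference inhibitor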
# Target sequence (P00352 whole entry, looked up): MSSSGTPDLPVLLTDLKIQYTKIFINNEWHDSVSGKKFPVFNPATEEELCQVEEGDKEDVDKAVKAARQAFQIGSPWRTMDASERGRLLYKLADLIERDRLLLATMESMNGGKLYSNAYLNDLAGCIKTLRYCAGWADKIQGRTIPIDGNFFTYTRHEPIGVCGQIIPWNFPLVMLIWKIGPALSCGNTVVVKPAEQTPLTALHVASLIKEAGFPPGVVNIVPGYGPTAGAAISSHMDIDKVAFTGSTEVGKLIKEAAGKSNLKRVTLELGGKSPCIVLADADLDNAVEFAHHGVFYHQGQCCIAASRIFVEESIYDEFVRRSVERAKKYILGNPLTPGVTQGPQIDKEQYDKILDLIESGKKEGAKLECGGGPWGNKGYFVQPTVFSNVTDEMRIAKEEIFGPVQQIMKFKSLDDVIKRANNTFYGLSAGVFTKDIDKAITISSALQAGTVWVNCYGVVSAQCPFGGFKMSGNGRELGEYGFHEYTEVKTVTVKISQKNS
# HPGD inh: qHTS Assay for Inhibitors of HPGD (15-Hydroxyprostaglandin Dehydrogenase); Potency, µM, inactives show top-dose activity change, negative = inhibition, hits mostly inhibitors; hit rate 4.3% among 150,000; 15-hydroxyprostaglandin dehydrogenase [NAD(+)] (Homo sapiens), P15428; purified HPGD, NADH fluorescence kinetic, PGE2 substrate; also: potency is read from the fitted curve at half-maximal effect
# Target sequence (P15428 whole entry, looked up): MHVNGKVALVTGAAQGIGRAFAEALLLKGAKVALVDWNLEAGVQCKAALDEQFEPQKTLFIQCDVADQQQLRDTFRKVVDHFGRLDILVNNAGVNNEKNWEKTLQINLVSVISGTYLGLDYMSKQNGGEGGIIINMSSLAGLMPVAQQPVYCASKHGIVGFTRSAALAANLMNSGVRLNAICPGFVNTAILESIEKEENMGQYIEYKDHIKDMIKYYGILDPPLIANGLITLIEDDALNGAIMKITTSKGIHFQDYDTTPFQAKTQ
#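 20 nM HPGD preincubated 15 min at room temperature with compound in 50 mM Tris-HCl pH 8, 0.01% Tween 20. Started with 1 mM NAD+ and 30 uM prostaglandin E2; NADH fluorescence (360/450 nm) read 5 times over 30-s intervals, last minus first.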
# Luc counter: Counterscreen for Luciferase (Kinase-Glo TM) Inhibition; Luciferin 4-monooxygenase (Photuris pensylvanica), Q27757; Kinase-Glo luciferase, ATP luminescence, 8 min; Potency, µM (top dose mostly 38.3 µM), without a hit: at the highest dose activity change, negative = inhibition, most hits filed as inhibitors; hit rate 0.28% among 200,000; active = well fitted inhibition curve with a large enough effect; inconclusive = small, poorly fitted or top-dose-only effect; also: potency is read from the fitted curve at half-maximal effect; nearly all actives have a fitted effect of over 60% in size
#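 Light output from Kinase-Glo luciferase with luciferin and 10 uM ATP in 50 mM imidazole pH 7.2, KCl, MgCl2, Tween 20, BSA; compound pin-delivered, 8-min ambient incubation, then luminescence read.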
# PNC assembly inh: High Content Assay for Compounds that inhibit the Assembly of the Perinucleolar Compartment. PC3M PTB-GFP, PNC prevalence imaging, 16 h; hits give low values. hit rate 3.1% among 140,000. AID 2417, 2010. activity change (PNC), negative = inhibition, % at 10 µM;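 active = readout at or below -70, meaning at least 70% loss of cells showing the perinucleolar compartment, a nuclear body marking cancer cells; inconclusive = readout between -30 and a set limit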;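 also: plate controls were DMSO wells for no effect and camptothecin positive control wells for full effect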
#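 Read-out is percentage of cells bearing a perinucleolar compartment, from automated 20x imaging of fixed, Hoechst-stained PC3M PTB-GFP cells. Cells were seeded 4 h, then exposed 16 h to compound (23 nl of library stock) in duplicate plates.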
# Lamin A splicing: qHTS Assay for Modulators of Lamin A Splicing; HeLa LMNA splicing GFP/RFP minigene ratio, 48 h; Potency, µM (highest dose often 46.1 µM), for inactives: at the top dose ratio change, negative = inhibition, hits mostly inhibitors; hit rate 0.01% among 200,000; AID 1487, 2009; active = well fitted inhibition curve with a large enough effect in the signal ratio, with a control signal flat, not every such curve was filed as active; inconclusive = small, poorly fitted or top-dose-only effect, or effect the other way, or a change in a side signal; the % refers to the signal ratio; also: potency is read from the fitted curve at half-maximal effect
#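 S3 HeLa stable clones carrying a lamin A-EGFP splicing minigene plus DsRed2 were seeded at 600 cells/well in Opti-MEM with 2% FBS, pin-dosed and incubated 48 h at 37°C. Acumen cytometry (488 nm) gave the GFP/RFP total-intensity ratio.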
# * = called active by the depositor; ? = inconclusive; nt = not tested or not shown; [ ] = dose if it differs, or a comment. A selection: hits, their analogues and other compounds. The true share with any hit is near 10%. Unless noted, calls follow the shape of the dose curve; as a rule, active = well fitted inhibition curve with a large enough effect (not every such curve was filed as active); inconclusive = small, poorly fitted or top-dose-only effect, or another doubt; inactive = no such curve, though single readings can be large or run the other way. Unless noted, % is scaled to controls: 0 for no effect and ±100 for the full control effect.
SMILES,ALDH1A1 block,HPGD inh,Luc counter,PNC assembly inh,Lamin A splicing
CN(C)C(=O)n1nnnc1Cc1ccc(-c2ccccc2)cc1,1µM*,-10.9%,3.5%[39.9 µM],nt,nt
CCOC(=O)c1ccc(NC(=O)Cn2c(=O)cc(C(F)(F)F)c3c(C)nn(C)c32)cc1,nt,nt,nt,nt,-2.7%[46 µM]
O=C(Nc1ccc(N2CCN(c3ccc(F)cc3)CC2)c(C(=O)O)c1)c1ccccc1F,nt,nt,nt,nt,0.9%[46 µM]
COc1cccc(CC2(CO)CCCN(Cc3ccc(CO)o3)C2)c1 (centres undefined),4.7%,nt,nt,nt,nt
CN(Cc1ccccc1)C(=O)c1ccc2c(c1)N(Cc1ccccc1Cl)C(=O)c1ccccc1S2,nt,nt,nt,nt,-13.2%[46 µM]
CCOC(=O)/C(C(=O)Nc1ccccc1Br)=C1/NC(C)(C)Cc2ccccc21,28.2µM*,-12.6%,-1.0%,44.7,-1.2%
Cc1ccc2c(c1)-c1ncc(C(=O)c3cc(Br)ccc3O)cc1CO2,-15.6%,nt,0.9%,nt,-22.9%[9.22 µM]
COC(=O)c1cc(=O)[nH]c(=O)[nH]1,-2.7%[13.5 µM],-7.3%,-1.8%[7.66 µM],nt,nt
CN(C)/C=C1\C(=O)N(c2ccc([N+](=O)[O-])cc2)N=C1c1ccccc1,25.1µM*,-13.2%,-5.6%,1.2,?
CCOC(=O)N1CCN(C(=O)c2ccc(OCC)cc2)CC1,1.8%,nt,-2.3%,nt,9.3%[46 µM]
CN(C)c1ccc(O)c2c1C[C@@H]1C[C@H]3C(N(C)C)C(=O)C(C(N)=O)=C(O)[C@@]3(O)C(=O)C1=C2O (some centres undefined),-1.1%,28.2µM*,-10.3%,nt,nt
CC(=O)OCC1OC(C#CCC2CCCCC2)C=CC1OC(C)=O (centres undefined),4.47µM*,nt,nt,nt,nt
CC(=O)N(Cc1ccco1)C1(C(=O)NC2CCCC2)CCCCC1,-7.8%,-6.2%,7.3%,-11.9,-4.2%
Cc1cccc(N2CCN(C(=O)c3c(C)oc4nc(C)nc(N5CCCC5)c34)CC2C)c1 (centres undefined),nt,nt,nt,nt,-16.6%[46 µM]
CCCc1cc(-c2n[nH]c(=S)n2-c2cccc(C)c2)cs1,?,nt,1.0%,nt,-12.2%[9.22 µM]
S=c1[nH]nc(COc2ccccc2)n1/N=C/C(Cl)=C/c1ccccc1,31.6µM*,25.1µM*,-4.8%,40.4,?
C=CCSc1n[nH]c(-c2ccc(OCCC)cc2)n1,-4.4%,?,-2.7%,8.2,-1.7%
CC(C)=Cc1c(O)nc2ccccn2c1=O,-12.7%,nt,-0.6%,nt,nt
CC(=O)Nc1ccc(C(=O)/C=C/c2ccco2)cc1,?,-27.4%,-2.7%,86.4,-6.2%
CCc1ccc(CNC(=O)c2c(C)oc3ncn(CC(C)C)c(=O)c23)cc1,nt,nt,nt,nt,-21.7%[46 µM]
CC(=C1C(=O)c2ccccc2C1=O)N1CCc2ccccc2C1,8.91µM*,-12.8%,7.6%,?,-2.3%
S=c1[nH]nc(-c2n[nH]c3c2CCC3)n1/N=C/C=C/c1ccco1,7.08µM*,nt,nt,nt,nt
CCOc1ccc(S(=O)(=O)N(CC)CC)cc1NS(=O)(=O)c1ccc(F)c(F)c1F,?,-1.1%,0.0%,-5.9,-15.9%
O=Nc1ccc(NOC(=O)c2ccccc2Br)cc1,12.6µM*,28.2µM*,?,5.2,-4.2%
CCOC(=O)c1c(NC(=O)c2cccs2)sc2c1CC(C)(C)OC2,?,?,-4.5%,?,?
SMILES,ALDH1A1 block,HPGD inh,Luc counter,PNC assembly inh,Lamin A splicing
c1ccc(-c2cc3c(nn2)CCc2nonc2-3)cc1,?,-19.0%,-5.1%,-102.4*,11.6%
O=S(=O)(Nc1nc2c(s1)CCCC2)c1ccc(Br)cc1,12.6µM*,-14.6%,9.7%,-9.9,?
COc1cccc([C@@H]2Oc3ccc(Br)cc3C[C@H]2OC(=O)NCCc2ccc(OC)c(OC)c2)c1,6.4%,-5.6%,-2.1%,nt,nt
COc1ccc(CCNC2=C(Cl)C(=O)N(CCc3ccccc3)C2=O)cc1OC,?,-20.2%,-2.9%,-20.0,-13.3%
CCOCCn1ccc2c(OCC(=O)Nc3ccc(C(N)=O)cc3)cccc2c1=O,nt,nt,nt,nt,-7.4%[46 µM]
O=C(c1ccccc1)N1CCN(c2ncnc3sc4c(c23)CCC4)CC1,1.26µM*,-14.3%,0.5%,3.0,?
Cc1nn2c(C)c(C(=O)N3CCN(c4ccc(Cl)cc4)CC3)cnc2c1-c1ccc(F)cc1,nt,nt,nt,nt,-4.3%[46 µM]
CCCCC1CCC(C(=O)N2CCOCC2)CC1 (centres undefined),8.7%,15.8µM*,-3.4%,-13.4,3.4%
O=[N+]([O-])c1ccc(Cl)c(CN2CCC(O)CC2)c1,?,-10.1%,-0.8%,-123.8*,?
CCCC(=O)NCCc1cc2ccc(OC)cc2[nH]c1=O,-5.5%,-21.1%,0.3%,-7.1,-3.2%
COC(=O)c1ccc2nc(C)cc(Nc3ccc(N(C)C)cc3)c2c1,?,-1.9%,-0.8%,-118.9*,-4.3%
CCOc1ccc(C(=O)NN2C(=O)C3C4C=CC(O4)C3C2=O)cc1 (centres undefined),12.6µM*,7.6%,0.7%,8.4,6.7%
CCCN1CNC(=S)N(c2cc(C)ccc2C)C1,-2.9%,-8.3%,3.7%,-100.0*,-4.4%
CCOC(=O)c1ccc(NC(=O)CC2C(=O)OCCN2CC)cc1 (centres undefined),1.41µM*,nt,-3.5%,nt,-21.5%[46 µM]
O=C(Nc1nc2c(s1)CCCC2)c1cccnc1,11.2µM*,-9.8%,?,31.6,20.5%
CCOc1ccc(NC(=O)N(C)CCc2c(C)nn(C)c2C)cc1,nt,nt,nt,nt,15.7%[46 µM]
Cc1ccc(N2C(=O)CC(Sc3ccccc3C(=O)O)C2=O)cc1 (centres undefined),0.708µM*,-6.3%,7.4%,17.1,-4.9%
COc1cc(C)c(C(C)C)cc1S(=O)(=O)N1CCOCC1,3.16µM*,-3.8%,-0.2%,-0.7,8.8%
C[C@H]1COC(=O)[C@H](Cc2ccccc2)NC(=O)[C@@H](C)COC(=O)[C@H](Cc2ccccc2)NC1=O,3.7%[13.5 µM],nt,nt,nt,nt
COc1cc(OC)c(NC(=S)Nc2cccc(C)c2)cc1Cl,?,15.8µM*,-0.6%,-23.7,-11.9%
O=S(=O)(c1ccc(NC(=S)NCCC(c2ccccc2)c2ccccc2)cc1)N1CCOCC1,12.6µM*,-15.8%,-0.8%,42.7,?
Cc1cccc(NC(=O)Cn2c(O)c(N=NC(=O)c3ccccc3O)c3ccccc32)c1,12.6µM*,-6.7%,-6.7%,-12.5,5.6%
O=C(c1cc(C(F)(F)F)cc(C(F)(F)F)c1)N1CCC[C@@]2(CCN(Cc3ccncc3)C2)C1,0.8%,-6.9%,-2.4%,nt,nt

# Screening results deposited in PubChem by National Center for Advancing Translational Sciences (NCATS).
